From PubChem BioAssay
Calls of active or inactive are those of the source. Rule as the data show it: active = inhibition above about 28%; inactive = the rest.

Test: StAR promoter reporter inhibitors, counter-screen for LRH-1 inverse agonist project, cell-based, luminescence, high throughput (AID 651611)
Conditions: StAR promoter luciferase reporter counterscreen, at 3.6 µM, hits give high values

| Compound | inhibition |
| --- | --- |
| Cc1cc(OCC(=O)Nc2nccs2)c2c(C)c(C)c(=O)oc2c1 | 42% (active) |
| Cc1cccc(-n2ncc3c2CCCC3NC(=O)C2(C(N)=O)CC2)c1C (stereo not given) | 16.4% (inactive) |
| C/C(CC1CC(C)(C)OC1=O)=N/Nc1nc(-c2ccccc2)cs1 (stereo not given) | -5.65% (inactive) |
| CC(=O)N1CCc2c(sc(NC(=O)CCS(=O)(=O)c3ccccc3)c2C#N)C1 | -5.27% (inactive) |
| CCn1c(=O)[nH]c(=O)c2c(N)c(C(=O)c3cc(F)ccc3F)sc21 | 10.4% (inactive) |
| NC(=S)N/N=C/c1ccc(C(F)(F)F)cc1 | -1.87% (inactive) |
| O=C(Nc1ccc(N2CCN(C(=O)c3ccco3)CC2)cc1)c1ccc2c(c1)OCO2 | 23.4% (inactive) |
| COc1ccc(NC(=O)COC(=O)/C=C/C(=O)OCC(=O)Nc2ccc(OC)c(Cl)c2)cc1Cl | 6.28% (inactive) |
| Nc1ccc(C(=O)NN2C(=O)[C@H](Cl)C2c2ccc(Cl)cc2)cc1 (stereo not given in full) | 8.81% (inactive) |
| Cc1ccc(NC(=O)COC(=O)C(NS(=O)(=O)c2ccc(Cl)cc2)C(C)O)c(Br)c1 (stereo not given) | 3.18% (inactive) |
| CCOC(=O)c1cnc(-n2nc(C)cc2C)nc1NC1CCCC1 | 0.01% (inactive) |
| Cc1ccc(-c2csc(NC(=O)C3CCN(S(=O)(=O)c4cccs4)CC3)n2)cc1 | 15.3% (inactive) |
| Cc1nn(Cc2ccc(Cl)cc2)c(C)c1NC(=O)c1noc2c1CCCCC2 | 21% (inactive) |
| COc1cccc2c1C(=O)c1c(O)c3c(c(O)c1C2=O)C[C@@](O)(C(C)=O)C[C@@H]3O[C@H]1C[C@H](N)[C@H](O)[C@H](C)O1 | 76.5% (active) |
| CCOC(=O)C1CCN(Cc2cc(Cl)c3ccccc3c2O)CC1 | 1.44% (inactive) |
| Cn1cccc1C(=O)OCC(=O)NCCCc1ccccc1 | 3.25% (inactive) |
| O=C(CSc1nnnn1C1CCCC1)Nc1ccc2c(c1)OCCO2 | -0.49% (inactive) |
| CCCCCCCCn1c2c(c(=N)c3ccccc31)CCC2 | 78.5% (active) |
| Cc1ccccc1OCC(=O)N/N=C/c1ccc([N+](=O)[O-])o1 | 18.6% (inactive) |
| CCOc1ccc(CCNC(=O)COC(=O)CSc2ccccc2C)cc1OCC | 2.02% (inactive) |
| Cc1ccc(Sc2ccc(NC(=O)CCl)cc2)cc1C | 0.02% (inactive) |
| CCCCSc1nc(SCC(=O)NCc2ccco2)c2c3c(sc2n1)COC(C)(CC)C3 (stereo not given) | 4.87% (inactive) |
| CC[n+]1c(/C=C/c2ccc(N(C)C)cc2)ccc2ccccc21 | 71.9% (active) |
| Cc1cc(OCC(=O)NC2CC2)c2c(C)c(C)c(=O)oc2c1 | 13.4% (inactive) |
| CC1(C(=O)NCc2ccc3c(c2)OCO3)CCN1C(=O)Cc1ccc(Cl)cc1Cl (stereo not given) | 7.73% (inactive) |
